Whole data set: some 18,000 sequences, median “log2 normalized intensity” near 0.36, cut for the highest 2% near 7.3. This is one part of a sample in which the highest values are shown more often than they occur.
target: T1, HNF4alpha8 (COS-7 nuclear extract) (Homo sapiens, UniProt P41235-5 1-452); experiment: protein-binding microarray; COS-7 nuclear extract on double-stranded Agilent 4x180k PBM; binding buffer, salt, pH and temperature not given in the material; high values mean tight binding; settings: chain copies: 2; label: 3' end of strand 1 on the slide; dsDNA, one strand shown
T1 sequence: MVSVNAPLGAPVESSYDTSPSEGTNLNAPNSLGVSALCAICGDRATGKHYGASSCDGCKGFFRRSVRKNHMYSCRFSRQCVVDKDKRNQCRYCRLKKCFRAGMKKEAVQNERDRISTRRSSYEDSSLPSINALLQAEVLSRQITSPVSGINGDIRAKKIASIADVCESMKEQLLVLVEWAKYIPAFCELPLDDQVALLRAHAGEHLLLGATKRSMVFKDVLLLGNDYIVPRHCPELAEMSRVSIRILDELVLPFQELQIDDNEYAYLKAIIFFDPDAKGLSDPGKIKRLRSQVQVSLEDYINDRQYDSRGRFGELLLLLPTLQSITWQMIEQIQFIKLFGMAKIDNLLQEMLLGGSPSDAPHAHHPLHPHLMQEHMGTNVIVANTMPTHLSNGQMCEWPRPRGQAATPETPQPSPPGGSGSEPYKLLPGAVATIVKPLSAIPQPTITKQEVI
How it was run: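 Nuclear extracts of COS-7 cells transiently transfected with a human HNF4α isoform were applied to a custom Agilent SurePrint G3 4x180k array bearing ~44,000 double-stranded ~60-nt test sequences, each in quadruplicate. The bound protein was imaged on an Agilent G2565CA scanner at 2-µm resolution. Binding signal is the normalized, background-corrected gProcessedSignal from Agilent software.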

Sequence | binding signal
ACCTCCTGGGCCCAAGTGCTCCTCCCCATCGCCTAGGGAGATTAGAGTATCGGTCGA | 3.58 log2 normalized intensity
TAAGTCACTGGGCTGATGACCTTTGACTGAGCCTAGGGAGATTAGAGTATCGGTCGA | 7.85 log2 normalized intensity
TCTGCAGCAGATGGCCAGCCTTTGGACTTTGCCTAGGGAGATTAGAGTATCGGTCGA | 8.08 log2 normalized intensity
AGAAAACACAGAGATCTGATCAAAGGTCATGCCTAGGGAGATTAGAGTATCGGTCGA | 6.61 log2 normalized intensity
GGGGTCAAAGTCCCCTGAGCTTGAGTCCATGCCTAGGGAGATTAGAGTATCGGTCGA | 6 log2 normalized intensity
GGCCAGATAAAGCAGGTTGTACCTTGACCCGCCTAGGGAGATTAGAGTATCGGTCGA | 9.73 log2 normalized intensity
GACCAGCGTGTGGCGCCATTTCAGGTCCACGCCTAGGGAGATTAGAGTATCGGTCGA | 1.74 log2 normalized intensity
AATTCCAGTTTGGACTTTGATCCTGATGACGCCTAGGGAGATTAGAGTATCGGTCGA | 10 log2 normalized intensity
TCTAACATTTTTGACCTTCAGCATCTTCAAGCCTAGGGAGATTAGAGTATCGGTCGA | 3.81 log2 normalized intensity
TTCCCTAAGATTCTGGTCAAAGGTCAATGAGCCTAGGGAGATTAGAGTATCGGTCGA | 8.22 log2 normalized intensity
AATTCTCATGGAGGACTTTGGCCTTTTGTGGCCTAGGGAGATTAGAGTATCGGTCGA | 6.71 log2 normalized intensity
GTATGTTCTTAAGATAAGGACTGTTGGACCGCCTAGGGAGATTAGAGTATCGGTCGA | 4.24 log2 normalized intensity
CCTATGGTCTGTTCACTTGCCAAGCCTAGTGCCTAGGGAGATTAGAGTATCGGTCGA | -0.838 log2 normalized intensity
GAAAGGATCTCACCCAAACCATCCCAGGCAGCCTAGGGAGATTAGAGTATCGGTCGA | 3.1 log2 normalized intensity
ACTTCTGAGTTTTATCAGCTTCCCTGAGATGCCTAGGGAGATTAGAGTATCGGTCGA | -0.495 log2 normalized intensity
AAGAAACTCGTGGCATTTTTGCCCCTGCCCGCCTAGGGAGATTAGAGTATCGGTCGA | 3.61 log2 normalized intensity
AGTGCACCTTAATAAGCACATTCCTTTCCCGCCTAGGGAGATTAGAGTATCGGTCGA | -0.98 log2 normalized intensity
CATATCTGGAATTTCAAAGGGAGCATATGTGCCTAGGGAGATTAGAGTATCGGTCGA | 1.31 log2 normalized intensity
AACTTTTCCATGTCCAAAGGTCTTCATGAGGCCTAGGGAGATTAGAGTATCGGTCGA | 4.33 log2 normalized intensity
TGAATCCTCTTTGAGTCTGGTGTTCTCTTGGCCTAGGGAGATTAGAGTATCGGTCGA | 1.65 log2 normalized intensity
TGTTTATCAGAGCAAAGTTCAATTTCCAACGCCTAGGGAGATTAGAGTATCGGTCGA | 4.31 log2 normalized intensity
GTCAAAAGGTGTATGTGGACTTTCAACTGCGCCTAGGGAGATTAGAGTATCGGTCGA | 6.13 log2 normalized intensity

Sequence | binding signal
AACCCCTTTTCAATTCCTTATCTCGTTCTGGCCTAGGGAGATTAGAGTATCGGTCGA | 0.721 log2 normalized intensity
CTAGTTCATTAAACATGTTTACTCTGGTCCGCCTAGGGAGATTAGAGTATCGGTCGA | 1.59 log2 normalized intensity
GGCGCCGCTCTGAGTGACCTTTCACCCGCGGCCTAGGGAGATTAGAGTATCGGTCGA | 7.77 log2 normalized intensity
TTGACCTTCTCTGTTAACCCTTTGCAGCCCGCCTAGGGAGATTAGAGTATCGGTCGA | 2.91 log2 normalized intensity
TATTCAGTCCCCCATCCCAGAGGTCAAACTGCCTAGGGAGATTAGAGTATCGGTCGA | 5.57 log2 normalized intensity
CAGGGTGGGGTCTCGCTGCTTCGGCCTTTGGCCTAGGGAGATTAGAGTATCGGTCGA | 1.11 log2 normalized intensity
TAGGCATTGTCTTGAAAGATAAAGTGTCTCGCCTAGGGAGATTAGAGTATCGGTCGA | 1.48 log2 normalized intensity
ATGGGACCTTTGCCCTTCTTGTTAACCTCCGCCTAGGGAGATTAGAGTATCGGTCGA | 4.54 log2 normalized intensity
TCCTTTTGACCACAGTTATCTCCCCAGCTTGCCTAGGGAGATTAGAGTATCGGTCGA | 2.38 log2 normalized intensity
CACTGGGCTGATGACCTTTGACTGAGATGGGCCTAGGGAGATTAGAGTATCGGTCGA | 5.81 log2 normalized intensity
CCAGGCTGATTTAGCTATTTGACCTTCGGCGCCTAGGGAGATTAGAGTATCGGTCGA | 5.84 log2 normalized intensity
GGTGAGTCTTTGCCCCTGGACTTTGAATTTGCCTAGGGAGATTAGAGTATCGGTCGA | 5.75 log2 normalized intensity
CTCTGAGATTCGGTGAGGGATTGTTTAGGTGCCTAGGGAGATTAGAGTATCGGTCGA | 0.829 log2 normalized intensity
TCTTCTTCTGGGGACTTCGGTCTTTTTTCTGCCTAGGGAGATTAGAGTATCGGTCGA | 2.67 log2 normalized intensity
AGGAGATGTGGTGGACTTTAACGACCTTTGGCCTAGGGAGATTAGAGTATCGGTCGA | 5.28 log2 normalized intensity
ATCTCCAGATAAGACTTTGGACTTTGGACCGCCTAGGGAGATTAGAGTATCGGTCGA | 11.8 log2 normalized intensity
ATCAAGGATTTTTTCTTGGACTTTGGTCATGCCTAGGGAGATTAGAGTATCGGTCGA | 8.58 log2 normalized intensity
ACCAAAACCAAGATAGTGACGGAGGTGACCGCCTAGGGAGATTAGAGTATCGGTCGA | 1.88 log2 normalized intensity
ATCCTGCCTCCATTAATTAACCTTTGAGCTGCCTAGGGAGATTAGAGTATCGGTCGA | 6.76 log2 normalized intensity
CCTTTTTGGAATGTGTTTGCATGACTCATAGCCTAGGGAGATTAGAGTATCGGTCGA | 1.5 log2 normalized intensity
CTGCTGCCCAAAGGTCACCTCTTCAGATAGGCCTAGGGAGATTAGAGTATCGGTCGA | 3.89 log2 normalized intensity
ACTACTAACCGAAAGTCTGACCCTTGACCAGCCTAGGGAGATTAGAGTATCGGTCGA | 7.2 log2 normalized intensity

Sequence | binding signal
CAGTGGACTTTGTCCTTCATCTATCTCCTTGCCTAGGGAGATTAGAGTATCGGTCGA | 5.95 log2 normalized intensity
CCAACACAGAAGCCTTTTGTTCTTTGTGTGGCCTAGGGAGATTAGAGTATCGGTCGA | 1.47 log2 normalized intensity
TGGCTAAGACAGGGGCTATTTCTGACCTTTGCCTAGGGAGATTAGAGTATCGGTCGA | 7.32 log2 normalized intensity
ATTGTGATTCCTGTGATACCTTCTTTGCCTGCCTAGGGAGATTAGAGTATCGGTCGA | 0.781 log2 normalized intensity
CATGCTCTTGGAATGTTGAACCTTTCTTTGGCCTAGGGAGATTAGAGTATCGGTCGA | 3.19 log2 normalized intensity
AATGTGCCCTTTGACCTCTCTCTCCTAACTGCCTAGGGAGATTAGAGTATCGGTCGA | 7.21 log2 normalized intensity
GGCGTGGACTTCGCTCCGCCGCTAGGTGGCGCCTAGGGAGATTAGAGTATCGGTCGA | 3.13 log2 normalized intensity
TCTTGTCCTTCCCCTTTTGTGTTTGTCCCTGCCTAGGGAGATTAGAGTATCGGTCGA | 3.03 log2 normalized intensity
GCAAGCTTGACCTTTGATCCAGGCTCAGTGGCCTAGGGAGATTAGAGTATCGGTCGA | 8.22 log2 normalized intensity
GTAGGGCAGAGGCCAGTTTGATCACAAGACGCCTAGGGAGATTAGAGTATCGGTCGA | -0.285 log2 normalized intensity
GATAAGCGTATTTCAACCTTTGATCTATAAGCCTAGGGAGATTAGAGTATCGGTCGA | 6.82 log2 normalized intensity
GAATGACTTTGGGGAAATGACCTTTGTCCAGCCTAGGGAGATTAGAGTATCGGTCGA | 9.48 log2 normalized intensity
AGATTCTGCAAACCTATTAATATATTCATAGCCTAGGGAGATTAGAGTATCGGTCGA | -0.929 log2 normalized intensity
TCCTCTATCTTCAAAGCCAGCAACGGTGAGGCCTAGGGAGATTAGAGTATCGGTCGA | 0.0395 log2 normalized intensity
TCCTGATCTTTGACCTGGAGCATGACCCTTGCCTAGGGAGATTAGAGTATCGGTCGA | 5.6 log2 normalized intensity
TCTGGGATGTTGGGAGGAGTGGACTTTGATGCCTAGGGAGATTAGAGTATCGGTCGA | 6.84 log2 normalized intensity
CTATTTCTGACCTTTGCACCAGAGATAATAGCCTAGGGAGATTAGAGTATCGGTCGA | 6.97 log2 normalized intensity
GGACTTCTCTGCCCTCTTCCCTCTACCTCTGCCTAGGGAGATTAGAGTATCGGTCGA | 1.97 log2 normalized intensity
CCTTGGGTCTGTAATCTCACAACTCAGAAGGCCTAGGGAGATTAGAGTATCGGTCGA | -0.129 log2 normalized intensity
CCTTTGGTGCCTCTTTTTTCTTGTTGACTTGCCTAGGGAGATTAGAGTATCGGTCGA | 1.91 log2 normalized intensity
TTTCTGCTCTCAACTAGAGATAAACTTTTGGCCTAGGGAGATTAGAGTATCGGTCGA | 0.481 log2 normalized intensity
TATTTACATACCTTAGGCTGTGCATATTGGGCCTAGGGAGATTAGAGTATCGGTCGA | 0.994 log2 normalized intensity

Sequence | binding signal
GGTCCTAAGACTAACCTTTGACCATCCACGGCCTAGGGAGATTAGAGTATCGGTCGA | 6.44 log2 normalized intensity
ATTCCAGTGTTTCAAAGGAGTGTCTTTCTCGCCTAGGGAGATTAGAGTATCGGTCGA | 1.51 log2 normalized intensity
TGGCTGGCGGCTAGTGTACAGGTGACCTTTGCCTAGGGAGATTAGAGTATCGGTCGA | 7.84 log2 normalized intensity
CTAGGAAACTGACCTTTGCTCATGACTATTGCCTAGGGAGATTAGAGTATCGGTCGA | 6.61 log2 normalized intensity
TCAGCCTTAACTCAAAAGGCCAAAGTCCAAGCCTAGGGAGATTAGAGTATCGGTCGA | 9.11 log2 normalized intensity
GCGTAGCCCAAAGGTCAGTCTGCAGCTAATGCCTAGGGAGATTAGAGTATCGGTCGA | 3.36 log2 normalized intensity
ATTATGGTAGGCAGCCTCTGAGATGGACTCGCCTAGGGAGATTAGAGTATCGGTCGA | 3.96 log2 normalized intensity
GGTTGTCAGACTGGTGTAGTGGGGAGGGCAGCCTAGGGAGATTAGAGTATCGGTCGA | 1.35 log2 normalized intensity
GGCATGGGAAGCAGTGAGGGTGGGTTCAAAGCCTAGGGAGATTAGAGTATCGGTCGA | 1.64 log2 normalized intensity
TAGTTAGAGTCACTGATAAGTCTGCTTGCCGCCTAGGGAGATTAGAGTATCGGTCGA | -0.858 log2 normalized intensity
TCTTAGGAAAGAACAGGTCAAAGGTCAGTTGCCTAGGGAGATTAGAGTATCGGTCGA | 9.61 log2 normalized intensity
TTGAAGAAATGGTGGACTTTGTAGCTCAAAGCCTAGGGAGATTAGAGTATCGGTCGA | 4.79 log2 normalized intensity
CCTCAATGCTATCTCCCAGTTCTTTTGACCGCCTAGGGAGATTAGAGTATCGGTCGA | 2.7 log2 normalized intensity
CATTGACTTTGCCTTTTGGCTAAAGTCCAAGCCTAGGGAGATTAGAGTATCGGTCGA | 4.75 log2 normalized intensity
ACTGCTTACCCTGCAGTGTGACCTTTGCCTGCCTAGGGAGATTAGAGTATCGGTCGA | 8.52 log2 normalized intensity
CTGCCCTTTGGAACCTGCCCTCTGTCCCATGCCTAGGGAGATTAGAGTATCGGTCGA | 4.63 log2 normalized intensity
TGCAGTGTCCATGGTGACCATGTGATGTGAGCCTAGGGAGATTAGAGTATCGGTCGA | 1.26 log2 normalized intensity
GTCAAATCACTGAAGCGACCCCTCGAGGCAGCCTAGGGAGATTAGAGTATCGGTCGA | 1.82 log2 normalized intensity
TAACGGTGAGGGAGGAGACTTTGACCTCTGGCCTAGGGAGATTAGAGTATCGGTCGA | 7.45 log2 normalized intensity
TACTCATGTGGTCCTAAGACTAACCTTTGAGCCTAGGGAGATTAGAGTATCGGTCGA | 7.11 log2 normalized intensity
CTAGTTAAGTCACTGGGCTGATGACCTTTGGCCTAGGGAGATTAGAGTATCGGTCGA | 6.81 log2 normalized intensity
AAATGTAATCAGCAAGTTTTATATGAAAACGCCTAGGGAGATTAGAGTATCGGTCGA | 0.415 log2 normalized intensity

From publication PMC10726135, “HNF4α isoforms regulate the circadian balance between carbohydrate and lipid metabolism in the liver”
